Measurements published in PubChem BioAssay AID652122 (NMMLSC, 2013).
Activity calls are given as the source filed them.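 How the source made its calls: active means at least 15% of cells fluorescing red and green at top dose, and half-maximal dose below 10 µM; inactive means the rest.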

Test: myeloid differentiation promoters, wild-type HoxA9 cells, dose response, cell-based, flow cytometry, Powder Set01 subset01 (AID 652122)
Conditions: HoxA9 wt myeloid cells, GFP+/MAC1+ differentiation; series mostly up to 10 µM

Question: Which outcome does the source give for O=C(O)c1cccnc1Nc1ccc(Cl)cc1 here?
Answer: Its outcome is “inactive”.

Question: With O=C(CCNC(=O)c1ccc(Cl)cc1)NC1CCCc2ccccc21 (stereo not drawn) as the compound, how does the outcome read?
Answer: Its outcome is “inactive”.

Question: Which outcome does the source give for Cc1ccc(Nc2nc(=O)c3cccnc3s2)c(Br)c1 here?
Answer: Its outcome is “inactive”.
